FMDV antiviral: blocks foot and mouth disease virus | hit rate 1.2% among 410,000 | Potency, µM (top dose mostly 57.9 µM), inactives show at the top dose activity change, negative = inhibition, usual class: inhibitors | FMDV antiviral cell-based qHTS | AID 1159524; calls by dose curve; tested in HEK293T cells; also: read-out not given here; potency is read from the fitted curve at half-maximal effect; nearly all actives have a fitted effect of over 45% in size
Vaccinia Venus: vaccinia inhibition (Venus reporter) | Potency, µM (highest dose often 36.5 µM), without a hit: top-dose activity change, negative = inhibition, most hits filed as inhibitors | AID 720580 | Vaccinia virus Venus reporter expression, fluorescence | hit rate 0.46% among 330,000; calls by dose curve; tested in A549 cells; also: potency is read from the fitted curve at half-maximal effect; nearly all actives have a fitted effect of over 30% in size
VACV mCherry inh: inhibitors of vaccinia virus infection (mCherry reporter signal) | Vaccinia virus mCherry reporter infection, fluorescence | Potency, µM (highest dose often 36.5 µM), without a hit: top-dose activity change, negative = inhibition, usual class: inhibitors | hit rate 0.63% among 310,000 | AID 720579; calls by dose curve; tested in A549 cells; also: potency is read from the fitted curve at half-maximal effect; nearly all actives have a fitted effect of over 35% in size
HCV inhibitor: HCV inhibition | Huh7.5.1 HCVcc-Cre infection, luciferase reporter, 44 h | Potency, µM (top dose mostly 41.8 µM), inactives show top-dose activity change, negative = inhibition, actives largely listed as inhibitors | hit rate 3.4% among 340,000; active = well fitted inhibition curve with a large enough effect; inconclusive = small, poorly fitted or top-dose-only effect, or another doubt; inactive = no such curve, though single readings can be large or run the other way; also: potency is read from the fitted curve at half-maximal effect
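Infectious HCV cell culture screen: compound-treated cells (1,000/well, pre-plated 4 h) are infected with HCVcc-Cre at roughly 0.5 moi and grown 44 h. Infection is quantified by luciferase signal after 15 min substrate incubation at room temperature.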
HCMV inh: human cytomegalovirus inhibition; HFF cells, HCMV-luciferase reporter, 72 h; active compounds read low; activity change, negative = inhibition, % at 57.5 µM; hit rate 4.5% among 410,000; in the data active = activity change below about -60%; inconclusive = no clear call, values can overlap the other calls; inactive = above about -39%
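Compounds were evaluated in HFFs infected with an HCMV luciferase reporter virus (MOI 1 PFU/cell). Luciferase in lysates collected 72 h post infection served as the replication measure.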
* hit, by the source's call; i = inactive; ? = inconclusive; · = no result shown; + = active, no number; [ ] = dose if it differs, or a comment. A selection: hits, their analogues and other compounds. The true share with any hit is near 7.3%. % is scaled to controls: 0 for no effect and ±100 for the full control effect.

SMILES	FMDV antiviral	Vaccinia Venus	VACV mCherry inh	HCV inhibitor	HCMV inh
CCOc1cc(/C=N/n2cnnc2)ccc1OCC(=O)Nc1ccccc1OC	-14%	-11%	·	-4%	-15
Cc1c(O)ccc2c(CN3CCOCC3)cc(=O)oc12	-6%	·	·	7%	+
O=C(CCl)NN1C(=O)NC2(CCCCC2)C1=O	-4%	·	·	5%	-33
Cc1cccc(CS(=O)(=O)Cc2ccc(C(=O)NCc3ccccc3)o2)c1	-21%	-8%	i	?	-14
C=Cc1ccc(Cn2c(C)c(C(=O)NCc3cccc(C(F)(F)F)c3)sc2=O)cc1	-12%	6%	i	·	2
COc1cc(/C=C(/C#N)c2nc3ccccc3[nH]2)ccc1OCc1ccc(C(=O)O)o1	3%	0%	-7%	-1%	-18
COC(=O)c1ccc(CNC(=O)COC(=O)c2cc(Cl)ccc2O)cc1	-4%	·	·	?	?
CCOC(=O)c1cccc(Nc2ncnc3ccc(C)cc23)c1	?	?	·	25µM*	-24
CC1CCc2c(sc3nc(-c4cc5ccccc5oc4=O)nc(Cl)c23)C1 (configuration not stated)	-3%	3%	6%	·	19
N#CC1=C2SC=C(c3ccc(Br)cc3)N2CCCC1=O	-6%	-25%	-10%	11µM*	-3
Cc1[nH]c(C)c(S(=O)(=O)NCc2ccc(OC(C)C)cc2)c1C(=O)N1CCCC1	9%	-11%[7.34 µM]	-11%[7.34 µM]	5%	-31
COc1ccc(NC(=O)N2CCC3(CC2)CCN(C(=O)c2cccc(F)c2)CC3)cc1	-2%	·	·	·	·
CCC(C)S(=O)(=O)c1oc(-c2ccc(F)cc2)nc1S(=O)(=O)c1ccc(F)cc1 (configuration not stated)	?	-27%	i	·	-100*
COC(=O)C1=C(c2ccccc2)c2ccccc2S(=O)(=O)N1CC(=O)Nc1ccc(F)c(F)c1	-13%	1%	-12%	·	-30
CC(C)(C)c1csc(NC(=O)c2ccccc2O)n1	?	?	?	22µM*	-94*
CC(C)(C)OC(=O)NCc1ccc(CNC(=O)c2[nH]cnc2C(=O)NCC(=O)OCc2ccccc2)cc1	28µM*	-6%	-1%	?	?
CCOC(=O)c1c(NC(=O)CSc2cn(CCNC(=O)c3c(F)cccc3F)c3ccccc23)sc2c1CCCC2	-17%	-10%	2%	·	-5
CCc1cccc(C)c1NC(=O)COC(=O)c1cc([N+](=O)[O-])ccc1N1CCOCC1	-21%	3%	-16%	10µM*	-12
Cc1ccc(NC(=O)CSc2nc(-c3cccs3)cc(C(F)(F)F)n2)cc1C	-24%	-22%	-26%	·	-19
COc1ccc(S(=O)(=O)N2CCCN(S(=O)(=O)c3ccc(OC)c(C)c3)CC2)cc1C	·	-24%	-23%	?	-26
COc1ccc2cc(CN(Cc3ccco3)Cc3nnnn3C3CCCCC3)c(=O)[nH]c2c1	-14%	-27%	-2%	?	-84*
COc1cccc(OCC(=O)Nc2ccc(OC)c(OC)c2)c1	0%	-15%	-10%	0.63µM*	-23
CCCN1CCN(C(=O)C2CCN(c3nnc(C)c4c(C)n(-c5ccc(C)cc5)nc34)CC2)CC1	-16%	·	·	2.2µM*	?
Fc1ccc(Nc2c3c(nc4nncn24)CCC3)cc1	-21%	-3%	-12%	·	15
CN1C/C(=C/c2ccncc2)C(=O)/C(=C/c2ccncc2)C1	-7%	7%	-2%	16%	-7
SMILES	FMDV antiviral	Vaccinia Venus	VACV mCherry inh	HCV inhibitor	HCMV inh
COc1ccc(NC(=O)N2CC[C@@]3(CCCN(C(C)=O)C3)C2)cc1	-2%	·	·	·	·
CC(C)(C)c1ccc(/C=C2\Oc3cc(O)ccc3C2=O)cc1	1%	?	-29%	?	-92*
Cc1cnc(C)c(-c2ccc3c(c2)CC(CNC(=O)Cc2c(C)[nH]c4ccccc24)O3)n1 (configuration not stated)	-24%	?	?	·	·
Cc1ccc(NC(=O)CN2CCCC2c2cccs2)cc1S(=O)(=O)N1CCCCC1 (configuration not stated)	?	·	·	7.9µM*	-63*
Nc1c(-c2ccccc2)cnn1-c1cccc(C(F)(F)F)c1	23%	-27%	·	13%	-106*
CCC(CC)NCc1ccc2c(c1)c1ccccc1n2CC	-13%	·	·	13µM*	-33
Cc1ccc(C(=O)NNC(=S)NC(=O)c2ccccc2)cc1	-8%	?	?	?	-85*
COc1cc(F)ccc1-c1csc(C(NC(C)=O)c2ccccc2)n1 (configuration not stated)	-23%	-21%	i	·	38
COc1ccc2[nH]c3c(=O)n(/N=C/[C@H]4C(C)C=C(C)CC4C)c(=O)[nH]c3c2c1 (some centres not stated)	?	·	·	?	-80*
CCOC(=O)c1[nH]c(C)c(C(=O)OCC)c1C	29%	-21%	-12%	?	85
O=C(Nc1cccc(S(=O)(=O)N2CCOCC2)c1)c1cccc(S(=O)(=O)N2CCCCC2)c1	-17%	-17%	-4%	-17%	-34
FC(F)(F)c1cc(CN2CCCC3(CCNCC3)C2)cc(C(F)(F)F)c1	-13%	·	·	·	·
CC(C)c1ccc(/C=N/NC(=O)c2nnn(-c3nonc3N)c2CSC2=NCCS2)cc1	?	?	?	11µM*	-21
Cc1cccc(C)c1NC(=O)NC1(C(=O)NCC2CCCO2)CCCCC1 (configuration not stated)	-14%	-10%	i	0%	20
CCOc1cc(/C=C2\CCC/C(=C\c3cc(Cl)c(O)c(OCC)c3)C2=O)cc(Cl)c1O	16µM*	93%	-12%	?	-98*
O=C(c1cc(COc2cccc(C(F)(F)F)c2)on1)N1CCC(c2ccncc2)CC1	-2%	·	·	?	·
COc1ccc(-n2c(=O)c3ccccc3n(Cc3cccc(C)c3)c2=O)cc1	-29%	-1%	-1%	·	-23
Cc1cc(F)ccc1Nc1nc2ccccc2n2nnnc12	10%	-23%	-27%	·	-4
Cc1cc2c(NC(=O)Nc3ccc(C(C)(C)C)cc3)cccc2nn1	?	·	·	14µM*	2
Cc1ccc(C2CC(c3cccs3)=NN2C(=O)CCl)cc1 (configuration not stated)	18µM*	-11%	?	2.8µM*	-101*
COc1cc(/C=C2/NC(=O)N(Cc3ccccc3F)C2=O)cc(OC)c1O	-8%	-1%	5µM*	-17%	-33
COc1cccc(CNCc2ccc(OC)cc2OC)c1	-12%	·	·	-6%	-9
CC(=O)N(c1ccccc1C)C1CCCC1	-9%	-6%	-9%	32%	-27
CN(C(Cc1ccc(OS(=O)(=O)c2cccc3cnccc23)cc1)C(=O)N1CCN(c2ccccc2)CC1)S(=O)(=O)c1cccc2cnccc12 (configuration not stated)	-19%	-9%	-4%	·	·

Screens deposited in PubChem by National Center for Advancing Translational Sciences (NCATS).
